According to PubChem BioAssay (NCI):
About 83,000 compounds went through this panel and 20% of them were active in at least one assay; those are over-represented in the sample as a whole.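 Results are percent growth after 48 hours of single-concentration exposure. 100 means growth as in untreated cells, lower positive values show inhibition; negative values down to -100 show cell death.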 Unmarked numbers belong to inactive results. Active and inactive are the calls of the source. The calls were made as follows: active = growth percent below 10; inactive = the rest.

test system: MDA-MB-468 breast; assay: NCI-60 one-dose screen, 48 h (100 = growth as untreated, 0 = no growth, -100 = all killed); conditions: 10 µM unless noted

Row | Compound | growth
1 | COc1cccc(/C=C2\COc3ccc(O)c(O)c3C2=O)c1 | -11.1% (active)
2 | COc1cc2ncnc(Nc3ccc(S(=O)(=O)Nc4cc(C)on4)cc3)c2cc1OCCCN1CCN(c2ccc([N+](=O)[O-])cc2)CC1 | 115%
3 | COc1ccc(-c2nn(-c3cccc(Cl)c3)cc2-c2c(C#N)c(=O)n3[nH]c(-c4ccc(C)cc4)nc3c2C#N)cc1 | -1.87% (active)
4 | COC(=O)c1c2c(c(C)[n+]([O-])c1C)C(=O)C(NCc1cccc(Cl)c1)=CC2=O | -26.3% (active)
5 | ClC1=C(Br)C(Br)(Br)C(=C(Br)Br)C1(Br)Br | 74.4%
6 | COc1ccc(NC(=O)CSc2nnc(-c3cc(-c4ccc(S(N)(=O)=O)cc4)nc4ccccc34)n2-c2ccccc2)cc1 | 86.4%
7 | O=C(CN1CCN(c2cc3c(cc2F)c(=O)c(C(=O)N/N=C/c2ccccc2)cn3C2CC2)CC1)N/N=C\c1ccccc1 | 85.4%
8 | COc1ccc(/C=N\NC(=O)c2ccc3nc(-c4ccc(Br)cc4)[nH]c3c2)cc1 | 32.1%
9 | O=[N+]([O-])c1ccc2[nH]c3nccc(NCc4cccc(Cl)c4)c3c2c1 | 69%
10 | Cc1ccc(-c2nc(/C=N/Nc3cc(C)nc4ccc(Cl)cc34)c(C)o2)cc1 | -76% (active)
11 | CNc1nc(NC)c2cn[nH]c2n1 | 94.8%
12 | CCOC(=O)c1ccc(NC(=O)Nc2nncs2)cc1 | 12.5%
13 | Cc1ccc(NC(=O)c2nc(S(C)=O)oc2-c2ccc(F)cc2)cc1Nc1nccc(-c2cccnc2)n1 (stereo not given) | 10.6%
14 | Nc1ccc(S(=O)(=O)O)c2ccc(N=Nc3ccc(N=Nc4ccc(S(=O)(=O)O)cc4)c4ccccc34)c(O)c12 | 96.6%
15 | CCO/C=N/C1=C(C#N)C(c2ccc(Cl)cc2)c2c(c3ccc(C)cc3[nH]c2=O)O1 (stereo not given) | 96.8%
16 | Nc1c2c(c(O)c3c1=C(CO)C=N3)=NCCS2 | -72% (active)
17 | O=C1c2c(c3c4cccnc4[nH]c3c3ccc4ccccc4c23)C(=O)N1CCN1CCNCC1 | 87.1%
18 | CC(C)(C)CC(C)(C)NC(=O)Nc1ncccc1OCc1ccccc1 | 96%
19 | C=C1[C@@H](O)C[C@H]2C(C)(C)C[C@H](Cl)C[C@]2(C)[C@H]1C[C@H](O)[C@H]1CC(=O)NC1=O | -47.5% (active)
20 | Cc1ccc(Nc2cc(=S)nc(N)[nH]2)cc1C | 84.8%

Row | Compound | growth
21 | c1ccc(CNc2ncnc3ccc(-c4cnc5[nH]ncc5c4)cc23)cc1 | 50.7%
22 | Cc1oc2ncnc(Nc3ccccc3)c2c1C(=O)NCCO | 109%
23 | CCOC(=O)c1sc2ncnc(Nc3ccc(NC(=O)Nc4ccc(Cl)cc4)cc3)c2c1C | 68.9%
24 | CCCCN(CCCC)CC(O)CN(CC)CC (stereo not given) | 101%
25 | COc1ccc(S(=O)(=O)N2CCCCCC2)cc1NC(=O)c1[nH]c(C)c2c1CCCCC2=O | 4% (active)
26 | CC1(C)OC2C(CO)OC(n3ccc(=O)[nH]c3=O)C2O1 (stereo not given) | 127%
27 | COc1ccc(C)cc1NC(=O)SC(C)C | 91.9% [100 µM]
28 | O=[N+]([O-])c1ccc(-c2nnc(SCc3ccc(O)c4ncccc34)o2)cc1 | 16.2%
29 | c1ccc2c(c1)oc1c3c(ccc12)NCCC3 | -51.5% (active)
30 | Nc1nc(Nc2cc(Cl)cc(Cl)c2)nn1S(=O)(=O)c1ccc2ccccc2c1 | 66.3%
31 | NC(=O)c1ncn2c(=O)n(CCF)nnc12 | 48.4%
32 | CCN(CC)CCN1C(=O)c2c(c(C)c3c(oc4ccc(O)cc43)c2C)C1=O | 47.5%
33 | CCOC(=O)c1c(C)nc2c(c1N)C(=O)C(=O)N2CCc1ccc(OC)c(OC)c1 | 49%
34 | C=CC(=O)Nc1ccc2ncnc(Nc3cccc(NS(=O)(=O)CCC)c3Cl)c2c1 | -31.9% (active)
35 | CN1CCN(CCOc2ccc(-c3cnc4c(-c5ccc(C(F)(F)F)cc5)cnn4c3)cc2)CC1 | 42.1%
36 | NC1=NN=C2N(N)C(=O)c3cnn(-c4ccccc4)c3N2c2nc(-c3ccccc3)cc(-c3ccccc3)c21 | 110%
37 | O=C(COCc1c(-c2ccccc2)no[n+]1[O-])Nc1nc(-c2ccc(Cl)cc2)cs1 | 100%
38 | COCCOc1ccc(-c2csc(NC(=O)CN3CCN(CCO)CC3)n2)cc1NS(=O)(=O)c1cccc2c(N(C)C)cccc12 | 60.7%
39 | Cc1ccccc1N1CCN(C2=C(Cl)C(=O)c3ncccc3C2=O)CC1 | -68.8% (active)
40 | Cc1ccc(C2CC3c4ccccc4C2C2CCCCN32)cc1 (stereo not given) | -0.132% (active)
